Measured values as given in PubChem BioAssay (NCI).
About 83,000 compounds went through this panel and 20% of them were active in at least one assay; those are over-represented in the sample as a whole.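 Note: values are percent growth. 100 is the growth of untreated cells, values between 100 and 0 indicate rising inhibition; between -100 and 0 indicates cell death.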 A number with no mark means an inactive call. Calls of active or inactive are those of the source. Rule for the calls: active = growth percent below 10; inactive = the rest.

Experiments:
Assay in all cases: NCI-60 one-dose screen, 48 h (100 = growth as untreated, 0 = no growth, -100 = all killed)
HCT-15 colon = details: 10 µM unless noted
HT29 colon = details: 10 µM unless noted
SNB-75 CNS = details: 10 µM unless noted
SNB-19 CNS = details: 10 µM unless noted
U251 CNS = details: 10 µM unless noted
PC-3 prostate = details: 10 µM unless noted
UACC-62 melanoma = details: 10 µM unless noted
LOX IMVI melanoma = details: 10 µM
SK-MEL-28 melanoma = details: 10 µM unless noted
SK-MEL-2 melanoma = details: 10 µM unless noted
EKVX NSCLC = details: 10 µM unless noted
SN12C renal = details: 10 µM unless noted
UO-31 renal = details: 10 µM unless noted
TK-10 renal = details: 10 µM unless noted
ACHN renal = details: 10 µM unless noted
CAKI-1 renal = details: 10 µM unless noted
A498 renal = details: 10 µM unless noted
CCRF-CEM leukemia = details: 10 µM unless noted
SK-MEL-5 melanoma = details: 10 µM unless noted
MOLT-4 leukemia = details: 10 µM unless noted

| Compound | growth (HCT-15 colon) | growth (HT29 colon) | growth (SNB-75 CNS) | growth (SNB-19 CNS) | growth (U251 CNS) | growth (PC-3 prostate) | growth (UACC-62 melanoma) | growth (LOX IMVI melanoma) | growth (SK-MEL-28 melanoma) | growth (SK-MEL-2 melanoma) | growth (EKVX NSCLC) | growth (SN12C renal) | growth (UO-31 renal) | growth (TK-10 renal) | growth (ACHN renal) | growth (CAKI-1 renal) | growth (A498 renal) | growth (CCRF-CEM leukemia) | growth (SK-MEL-5 melanoma) | growth (MOLT-4 leukemia) |
| --- | --- | --- | --- | --- | --- | --- | --- | --- | --- | --- | --- | --- | --- | --- | --- | --- | --- | --- | --- | --- |
| O=C(Cn1c(/C=C/c2cccc([N+](=O)[O-])c2)nc2ccccc2c1=O)Nc1ccccc1 | 66.2% | 71.1% | 70.1% | 81.3% | 11.8% | 78.4% | 50.9% | 33% | 85.4% | 87.7% | 79.6% | 74.5% | 77.4% | 109% | 43.9% | 80.2% | 94.7% | 91.5% |  |  |
| COc1ccccc1/C=C/C(=O)c1ccc(OC)c(S(N)(=O)=O)c1 | 7.53% (active) | 18.7% | 8.99% (active) | 27.3% | 5.14% (active) | 48.5% | 44.4% | 1.03% (active) | 38.7% | 78.4% | 23.2% | 15.5% | 24.7% | 41.5% | 21.4% | 20.9% | 105% | 6.32% (active) |  |  |
| COc1ccc(C(=O)Nc2n[nH]c(Nc3ccccc3)c2C#N)cc1 | 102% | 112% | 112% | 99.5% | 111% | 111% | 99.6% | 98.3% | 103% | 110% | 90.1% | 110% | 90.7% | 99.9% | 99.3% | 103% | 108% | 114% |  |  |
| Nc1n[nH]c2cccc(C#Cc3cccc(NC(=O)c4cccc(Cl)c4)c3)c12 | 20% | 37.8% | 35.7% | 55.2% | 46.1% | 20.5% | 32.4% | 17.7% | 42.5% | 12.7% | 44.9% | 28.5% | 21.5% | 49.9% | 18.2% | 18.8% | 50.4% | 15% |  |  |
| COc1ccc(C(=O)/C=C/c2cccc(Br)c2)cc1S(N)(=O)=O | -69.7% (active) | -56.4% (active) | -17% (active) | -42.8% (active) | -98.4% (active) | -34.6% (active) | -55.8% (active) | -91.7% (active) | -55.6% (active) | -26% (active) | -68.4% (active) | -79.2% (active) | -91.8% (active) | -91.8% (active) | -95.2% (active) | -79.9% (active) | 93.3% |  |  |  |
| CN1CCN(c2ccc3c(c2)nc(NNC(=O)c2cnccn2)c2cccn23)CC1 | -51% (active) | 6.95% (active) | 28.7% | 20% | -19.1% (active) | 11.7% | -17.9% (active) | -43.8% (active) | -15% (active) | -69% (active) | -46.8% (active) | 0.109% (active) | -77.9% (active) | -74.5% (active) | -85.8% (active) | -74% (active) | -84.7% (active) | 13.8% |  |  |
| CN1CCN(c2ccc3c(c2)nc(NNC(=O)c2ncccn2)c2cccn23)CC1 | 1.47% (active) | 11.2% | -46.9% (active) | 16.5% | -38.7% (active) | 6.1% (active) | -35.1% (active) | -62.8% (active) | -27.6% (active) | -7.45% (active) | -73.2% (active) | 6.25% (active) | 1.76% (active) | -87.5% (active) | -83.7% (active) | -80.9% (active) | -95% (active) | 7.34% (active) |  |  |
| Cc1cc(N=C2NC(=O)CS2)n[nH]1 | 104% | 114% | 107% | 103% | 110% | 100% | 93.5% | 94.6% | 108% | 98.7% | 72.7% | 101% | 79.3% | 108% | 102% | 95.9% | 124% |  |  |  |
| O=c1c2ccccc2nc(-c2ccccc2)n1/N=C/c1ccc2ccccc2c1 | 13.1% | 19.9% | 65.8% | 56.8% | 31.2% | 53.4% |  |  | 61.7% | 116% | 80.3% | 52.5% | 58.5% | 72.9% | 42.5% | 48.5% | 94.6% | 51.9% | 38.5% | 19.5% |
| NS(=O)(=O)c1ccc(-n2cc(-c3cccc(NC(=O)c4cc(Cl)cc(Cl)c4)c3)nn2)cc1 | 94.7% | 32.1% | 86.2% | 68.6% | -45.9% (active) | 69.7% | 69.6% | 2.52% (active) | 45.3% | 96.7% | 88.8% | 88% | 115% | 114% | 95.8% | 94.2% | 135% | 56.7% |  |  |
| C=C1CC[C@@H]2[C@]3(C)COC(c4cn(-c5ccccc5)nc4-c4ccccc4)O[C@@H]3CC[C@@]2(C)[C@@H]1C/C=C1/C(=O)OC[C@H]1O (stereo partly specified) | -87% (active) | -70.4% (active) | -18.8% (active) | -60.8% (active) | -88.5% (active) | -26.8% (active) |  |  | -84.2% (active) | -81.1% (active) | -63.5% (active) | -67.1% (active) | -78.1% (active) | -57.3% (active) | -95.5% (active) | -39.7% (active) | -13.9% (active) |  | -100% (active) | -45.7% (active) |
| O=C(N/N=C/c1ccc(-c2ccc(O)cc2)o1)c1[nH]c2ccc(Br)cc2c1-c1ccccc1 | 2.62% (active) | -34.8% (active) | -2.73% (active) | 10.3% | -29.2% (active) | -6.14% (active) |  |  | -27% (active) | 1.84% (active) | 8.78% (active) | -57.9% (active) | 1.62% (active) | 1.67% (active) | -21.7% (active) | 5.94% (active) | 38.2% | 4.83% (active) | -82.9% (active) | 0.944% (active) |
| CN(C)c1nc(NCCNS(=O)(=O)c2ccc(C(=O)/C=C/c3ccc(Cl)cc3)cc2)nc(Nc2ccc(F)cc2)n1 | -84.4% (active) | -97.5% (active) | 13.9% | -5.63% (active) | -99.8% (active) |  | -56.8% (active) | -100% (active) | -85.5% (active) | -56.5% (active) | 2.04% (active) | -97.7% (active) | 5.91% (active) | -16.9% (active) | -24.9% (active) | -23.3% (active) | 9.56% (active) | 5.38% (active) | -64.9% (active) | -12.2% (active) |
| S=C(Nc1ccccc1)Nc1ccc(OCc2nc3ccccc3[nH]2)cc1 | 29.5% | 25.4% | 27.4% | 39.8% | 34.5% |  |  |  | 61.6% | 24.6% | 46.3% | 47.1% | 30.4% | 72.3% | 24.6% | 18.9% | 72.1% | 28.9% | 49.1% | 19.8% |
| C[C@H]1CN(C(=O)c2ccc3c(NNC(=O)c4ccncn4)nc4cc(F)c(F)cc4n23)CCN1 | 28.4% | 36.6% | 65.3% | 30.1% | 15.5% | 38.7% | 6.69% (active) | 12.4% | 31.1% | 53.4% | 15.7% | 24.1% | 13.6% | 36.8% | 8.98% (active) | 15.2% | 50.3% | 10.9% |  |  |
| O=C(NNc1nc2cc(F)ccc2n2c(CN3CCCCC3)ccc12)c1cnccn1 | -52.4% (active) | 8.19% (active) | -9.76% (active) | -8.81% (active) | -84.8% (active) | -18.3% (active) | -35.2% (active) | -69.7% (active) |  | -67.2% (active) | -78.2% (active) | 1.01% (active) | -72.2% (active) | -92.7% (active) | -98.3% (active) | -79.5% (active) | -87.9% (active) | -16.2% (active) |  |  |
| C=C1CC[C@@H]2[C@]3(C)COC(c4cn[nH]c4-c4ccc(C)cc4)O[C@@H]3CC[C@@]2(C)[C@@H]1C/C=C1/C(=O)OCC1O (stereo partly specified) | -72.9% (active) | -6.69% (active) | 87.8% | 37.7% | -63.3% (active) |  | -31.3% (active) |  | 6.8% (active) | 51.4% | 12.9% | 7.06% (active) | 4.54% (active) | 49% | -53.5% (active) | 50.3% | 133% | -17.8% (active) | -63.9% (active) |  |
